# C diff growth = blocks growth of Clostridium difficile. Clostridium difficile clinical isolate growth, OD600, 24 h; hits give low values. actives 0.25% (n = 86,000). growth activity, negative = inhibition, % at 16 µg/mL (by protocol). AID 1259249;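 active = mean growth activity at or below -80% and every replicate also at or below -80%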;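 also: 0% = DMSO wells and -100% = levofloxacin 16 µg/mL wells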
# Starred values were filed as active, the others as inactive; ! = repeats disagree. Many of the other results were omitted from the sample, so hits are more common in it than they were.
SMILES,C diff growth
Cc1ccc(-c2ccc([C@H]3[C@@H](CO)N4CCCCN(C(=O)Nc5cccc(F)c5)C[C@H]34)cc2)cc1,-96*
C[C@@H]1CN([C@@H](C)CO)C(=O)Cc2cc(NC(=O)CCCCCC(=O)Nc3ccccc3N)ccc2O[C@H]1CN(C)C(=O)Nc1ccc2c(c1)OCO2,6
C[C@H](CO)N1C[C@H](C)[C@@H](CN(C)Cc2ccc(C(=O)O)cc2)Oc2cc(/C=C/c3ccccc3)ccc2S1(=O)=O,-3
COc1ccc(C#Cc2ccc([C@H]3[C@H]4CN(Cc5ccccc5F)CCCCN4[C@H]3CO)cc2)cc1,0
CC(C)CC#Cc1ccc([C@@H]2[C@H]3CN(C(=O)Nc4ccccc4)CCCCN3[C@H]2CO)cc1,57
O=C(C[C@@H]1CC[C@@H]2[C@H](COC[C@@H](O)CN2C(=O)Nc2ccc(C(F)(F)F)cc2)O1)NCC1CCCCC1,58
Cc1ccc(-c2ccc(C3[C@H]4CNC[C@@H]3N4C(=O)Nc3ccc(F)cc3)cc2)cc1 (some centres not stated),-75
CCCNC(=O)Nc1ccc2c(c1)OC[C@@H](C)N(C(=O)CC)C[C@@H](C)[C@H](OC)CN(C)C2=O,-2
CCCNC(=O)N1CC2(C1)[C@@H](c1ccccc1)[C@H](CO)N2Cc1ccc(F)cc1,-5
C[C@@H]1CN([C@@H](C)CO)C(=O)Cc2cc(NC(=O)Cc3cn(C)c4ccccc34)ccc2O[C@H]1CN(C)Cc1ccc(-c2ccccc2)cc1,10
CCC(=O)N1CC2(C1)CN(C(=O)CN1CCOCC1)[C@H](CO)c1[nH]c3cc(OC)ccc3c12,11
CCCNC(=O)N1CC2(CCN(S(=O)(=O)CC)CC2)c2c(n(C)c3cc(OC)ccc23)[C@@H]1CO,-11
C[C@@H]1CN([C@@H](C)CO)C(=O)c2cccc(NC(=O)Nc3ccc(C(F)(F)F)cc3)c2O[C@@H]1CN(C)Cc1ccc(C(F)(F)F)cc1,-103*
CO[C@H]1CN(C)C(=O)c2cc(NC(=O)Nc3ccccc3)ccc2OC[C@@H](C)NC[C@@H]1C,-1
N#Cc1ccc(-c2ccc3c(c2)[C@@H]2[C@@H](CCN2Cc2ccc4c(c2)OCO4)[C@@H](CO)N3)cc1,-102*
O=C(C[C@H]1CC[C@@H]2[C@H](COC[C@@H](O)CN2C(=O)Nc2ccc(Cl)c(Cl)c2)O1)NCc1ccc(F)cc1,-7
O=C(NCC[C@@H]1CC[C@@H](NC(=O)C2CC2)[C@@H](CO)O1)Nc1ccc(C(F)(F)F)cc1,-85*
C[C@H]1CN([C@@H](C)CO)S(=O)(=O)c2ccc(/C=C/c3ccccc3)cc2O[C@H]1CN(C)Cc1ccc(C(=O)O)cc1,1
O=C(c1ccc2c(c1)OCO2)N1CC(=O)N2[C@@H](CO)[C@H](c3ccc(C#Cc4ccccc4)cc3)[C@@H]2C1,18
C[C@@H]1CN([C@@H](C)CO)C(=O)c2cccc(NC(=O)Nc3ccccc3)c2O[C@@H]1CN(C)Cc1ccc(C(F)(F)F)cc1,-97*
O=C(NCC[C@H]1CC[C@@H](NC(=O)C2CCCC2)[C@@H](CO)O1)Nc1ccc(Cl)cc1,-1
O=C(NCC[C@@H]1CC[C@@H](NC(=O)C2CCC2)[C@@H](CO)O1)Nc1ccc(Cl)cc1,3
COc1ccc2c3c([nH]c2c1)[C@H](CO)N(Cc1nccs1)CC31CN(Cc2cccnc2)C1,6
COc1cccc(-c2ccc(C3[C@@H]4CN(S(=O)(=O)c5ccccc5)C[C@H]3N4)cc2)c1 (some centres not stated),60
Cc1ccccc1-c1ccc([C@H]2[C@@H](CO)N3CCCCN(C(=O)Nc4ccccc4)C[C@@H]23)cc1,-9
SMILES,C diff growth
COc1cccc(NC(=O)N[C@H]2C=C[C@H](CC(=O)Nc3ccccc3)O[C@H]2CO)c1,4
C/C=C/c1ccc2c(c1)O[C@H](CN(C)C(=O)CN(C)C)[C@@H](C)CN([C@H](C)CO)S2(=O)=O,-2
CCCC(=O)N1CCC2(CC1)CN(C(=O)COC)[C@@H](CO)c1c2c2ccc(OC)cc2n1C,3
CC(=O)N1CC2(C1)[C@H](c1ccccc1)[C@@H](CO)N2CC1CCOCC1,1
O=C(Cc1ccccn1)N[C@@H]1CC[C@@H](CCn2cc(-c3ccc(F)cc3)nn2)O[C@@H]1CO,-2
O=C(NCC[C@H]1CC[C@@H](NC(=O)C2CC2)[C@H](CO)O1)Nc1ccc(Cl)cc1,0
C[C@H]1CN([C@@H](C)CO)C(=O)c2cccc(NC(=O)Nc3ccccc3)c2O[C@@H]1CN(C)Cc1ccc(-c2ccccc2)cc1,0
COc1ccc(C#Cc2ccc([C@@H]3[C@H]4CN(Cc5ccccc5F)CCCCN4[C@H]3CO)cc2)cc1,-94*
Fc1cccc(CN2C[C@@H]3N[C@H](C2)C3c2ccc(-c3ccccc3)cc2)c1 (some centres not stated),-99*
CO[C@H]1CN(C)C(=O)c2ccc(NC(=O)Nc3cc(Cl)cc(Cl)c3)cc2OC[C@@H](C)NC[C@@H]1C,8
COc1ccc(NC(=O)Nc2ccc3c(c2)C(=O)N([C@H](C)CO)C[C@H](C)[C@@H](CN(C)C(=O)Nc2ccc(F)cc2)OCCCC[C@@H](C)O3)cc1,-4
C/C=C/c1ccc(C2[C@@H]3CN(S(=O)(=O)c4ccc(C)cc4)C[C@H]2N3)cc1 (some centres not stated),-15
O=C(NCC[C@@H]1CC[C@H](NC(=O)C2CC2)[C@H](CO)O1)Nc1ccc(C(F)(F)F)cc1,-95*
CCCNC(=O)N1CC2(CN(C(=O)Cc3cccnc3)C2)c2c([nH]c3cc(OC)ccc23)[C@H]1CO,-2
COCC(=O)N1C[C@H](C)[C@@H](OC)CN(C)C(=O)c2ccc(NC(=O)c3ccc(F)cc3)cc2OC[C@@H]1C,-12
CC(=O)N1[C@@H]2Cn3c(ccc(-c4ccccc4)c3=O)[C@H]1[C@@H](C(=O)Nc1ccccc1)[C@@H]2CO,11
C[C@@H]1CCCCO[C@@H](CN(C)C(=O)NC2CCCCC2)[C@@H](C)CN([C@@H](C)CO)C(=O)c2cc(NS(=O)(=O)c3cn(C)cn3)ccc2O1,-1
C/C=C/c1ccc(C2[C@@H]3CN(C(=O)Nc4ccccc4F)C[C@H]2N3)cc1 (some centres not stated),5
COc1ccc2c3c(n(C)c2c1)[C@@H](CO)N(C(=O)C1CCCCC1)CC31CCN(C(=O)c2ccncc2)CC1,15
COc1cccc(-c2ccc3c(c2)[C@H]2[C@H](CCN2C(=O)Nc2ccccc2OC)[C@@H](CO)N3C)c1,1
C[C@@H]1CCCCO[C@H](CN(C)C(=O)c2ccccc2)[C@H](C)CN([C@@H](C)CO)C(=O)c2cc(NC(=O)Nc3ccc(F)cc3)ccc2O1,7
C[C@@H]1CN([C@@H](C)CO)C(=O)c2cc(C#CCN(C)C)cnc2O[C@H]1CN(C)C(=O)NC1CCCC1,-7
C[C@H](CO)N1C[C@H](C)[C@H](CN(C)C(=O)Cc2ccccn2)Oc2ncc(C#C[C@@H](C)O)cc2C1=O,-7
O=C(Nc1ccc(C(F)(F)F)cc1)N1[C@@H]2CNC[C@H]1C2c1ccc(-c2ccccc2)cc1 (some centres not stated),-99*!
CN(C)CC(=O)N[C@H]1CC[C@H](CCNC(=O)Nc2ccc(Cl)cc2)O[C@H]1CO,1
CCCN(C)C[C@@H]1OCCCC[C@@H](C)Oc2ccc(NC(=O)Nc3ccc(C(F)(F)F)cc3)cc2C(=O)N([C@H](C)CO)C[C@@H]1C,-19

# High-throughput results as filed in PubChem.
